# Reference: PubChem BioAssay (NCI)
# Compounds without any hit were thinned out: in the full panel of roughly 83,000, 20% have a hit.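 Single-dose data. Exposure time 48 hours. Values below 10 considered active.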 Values without a mark were called inactive. Activity calls are given as the source filed them.
# Test system: MDA-MB-468 breast
# Assay: NCI-60 one-dose screen, 48 h (100 = growth as untreated, 0 = no growth, -100 = all killed)
# Conditions: 10 µM unless noted
row,Compound,growth
1,O=C(CSc1nnc(-c2ccc(Cl)cc2)o1)Nc1ccc(C(=O)/C=C/c2ccc(Cl)cc2)cc1,116%
2,CCOC(=O)c1nn(CC(O)c2ccccc2)c(NC(=O)Nc2cccc(F)c2)c1C (stereo not drawn),94.6%
3,COc1ccc(-c2cc(-c3nnc(SCC(=O)Nc4ccc(/C(C)=N\O)cc4)o3)c3ccccc3n2)cc1,106%
4,CCCCOc1ccc(NC(=O)Nc2nnc(C)s2)cc1,103%
5,CCCCCCNC(=O)Oc1ccc(/C(=C(/C)c2ccccc2)c2ccc(OCCN3CCCCCC3)cc2)cc1,9.72% (active)
6,O=C(Nc1ccc2[nH]c3ccccc3c2c1)c1ccccc1Cl,44.8%
7,C#Cc1ccc(NC(=O)c2ccc(/C=C/C(=O)c3nccn3C)cc2)c(F)c1,32.3%
8,N=c1ccn2c(n1)OC1C(O)C(CO)OC12 (stereo not drawn),6.2% (active)
9,COc1ccc(/C=C(\C#N)c2cc3ccccc3n2C(C)=O)cc1,58.8%
10,O=C(Nc1cccc2[nH]c(C(F)(F)F)nc12)c1ccc(F)cc1,65.6%
11,CC1(C)OC2C(CO)OC(n3ccc(=O)[nH]c3=O)C2O1 (stereo not drawn),127%
12,Nc1nc(C(=O)N/N=C/c2ccc(F)cc2)nn1-c1ccc(S(N)(=O)=O)cc1,102%
13,CCOC(=O)C1=C(C)NC(C)=C(C(=O)OC(C)C)C1c1cccc(C#N)c1 (stereo not drawn),79.4%
